Screening results: PubChem, National Center for Advancing Translational Sciences (NCATS)
Hits are enriched below; roughly 2.4% of the tested compounds scored in any of these assays.
PKM2 activator = activators of human pyruvate kinase M2; P14618; purified PKM2, Kinase-Glo ATP luminescence, activation; response scale: 0% is enzyme alone, no compound; Potency, µM (series often up to 57.5 µM), for inactives: at the top dose activation, most hits filed as activators; 260,000 compounds, 0.34% hits; AID 1631; also: % is scaled to controls: 0 for no effect and ±100 for the full control effect; nearly all actives have a fitted effect of over 55% in size
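Kinase-Glo luminescence reports ATP generated from ADP (0.1 mM) and PEP (0.5 mM) by purified hPK-M2 after 1 h at room temperature, pH 7.2 imidazole buffer; intermediate enzyme activity allows detecting inhibitors and activators.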
ELG1 repair inh = ELG1-dependent DNA repair inhibition | HEK293T ELG1-luciferase reporter, luminescence, 16 h; DNA damage induced by 5-fluorouridine | Potency, µM (series often up to 46.1 µM), for inactives: top-dose activity change, negative = inhibition, most hits filed as inhibitors | 330,000 compounds, 2.3% hits; also: % is scaled to controls: 0 for no effect and ±100 for the full control effect; nearly all actives have a fitted effect of over 55% in size
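Reporter activity after DNA damage by 5-fluorouridine is monitored. Compound-treated cells incubate 16 hr at 37 °C, then ONE-Glo is added for 30 min before luminescence reading.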
Rango release inh = inhibitors of RanGTP-induced Rango-importin beta complex dissociation; Biochemical FRET Rango-importin beta, RanGTP-induced dissociation; Potency, µM (highest dose often 46.1 µM), for the others: top-dose activity change, negative = inhibition; 340,000 compounds, 0.071% hits; AID 540253; calls by dose curve; also: % of control where 0% means no effect; nearly all actives have a fitted effect of over 45% in size
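Quantitative HTS using a FRET biosensor: 0.1 uM Rango, 0.25 uM importin beta, 0.6 uM Ran, 2 mM GTP, 0.2 uM RCC1 final, PBS with DTT, Tween-20 and BSA. Post-read taken 45 min after Ran addition.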
Tb PGK inh = blocks T. brucei phosphoglycerate kinase | Potency, µM (doses to about 57.5 µM), for the others: top-dose activity change, negative = inhibition, most hits filed as inhibitors | 380,000 compounds, 0.043% hits | PGK/GAPDH coupled, Kinase-Glo luminescence, 60 min | P07378; also: % is scaled to controls: 0 for no effect and ±100 for the full control effect; nearly all actives have a fitted effect of over 60% in size
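Recombinant glycosomal PGK reaction used 1,3-bisphosphoglycerate generated in-well by GAPDH (100nM final) in 100mM TEA pH 7.6, 5mM MgCl2, 0.01% Tween-20. After 60 minutes at room temperature, ATP was read by Kinase-Glo Plus luminescence end-point.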
Tb PFK block = T. brucei PFK enzyme inhibition. O15648. T. brucei PFK, ADP-Glo luminescence. Potency, µM (doses to about 57.5 µM), for the others: at the highest dose activity, negative = inhibition, actives largely listed as inhibitors. 330,000 compounds, 0.17% hits. AID 485367;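 also: 0% = uninhibited 1x PFK enzyme wells and -100% = no-enzyme wells; nearly all actives have a fitted effect of over 60% in size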
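Luminescent ADP detection (ADP-Glo, two-step: ATP depletion then ADP-to-ATP conversion for luciferase) reported PFK activity after 45 min room-temperature reaction of 1.25 nM enzyme with 0.5 mM F6P and 0.1 mM ATP at pH 8.0.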
Rango-impB inh = prevents formation of the Rango-importin beta complex; 340,000 compounds, 0.031% hits; Rango CFP/YFP FRET sensor + importin beta, 45 min; Q14974; AID 540263; Potency, µM (series often up to 92.2 µM), inactives show at the highest dose inhibition of complex formation; calls by dose curve;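 also: 0% = DMSO wells and 100% = buffer wells lacking importin beta; nearly all actives have a fitted effect of over 15% in size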
Target sequence (Q14974 whole entry, looked up): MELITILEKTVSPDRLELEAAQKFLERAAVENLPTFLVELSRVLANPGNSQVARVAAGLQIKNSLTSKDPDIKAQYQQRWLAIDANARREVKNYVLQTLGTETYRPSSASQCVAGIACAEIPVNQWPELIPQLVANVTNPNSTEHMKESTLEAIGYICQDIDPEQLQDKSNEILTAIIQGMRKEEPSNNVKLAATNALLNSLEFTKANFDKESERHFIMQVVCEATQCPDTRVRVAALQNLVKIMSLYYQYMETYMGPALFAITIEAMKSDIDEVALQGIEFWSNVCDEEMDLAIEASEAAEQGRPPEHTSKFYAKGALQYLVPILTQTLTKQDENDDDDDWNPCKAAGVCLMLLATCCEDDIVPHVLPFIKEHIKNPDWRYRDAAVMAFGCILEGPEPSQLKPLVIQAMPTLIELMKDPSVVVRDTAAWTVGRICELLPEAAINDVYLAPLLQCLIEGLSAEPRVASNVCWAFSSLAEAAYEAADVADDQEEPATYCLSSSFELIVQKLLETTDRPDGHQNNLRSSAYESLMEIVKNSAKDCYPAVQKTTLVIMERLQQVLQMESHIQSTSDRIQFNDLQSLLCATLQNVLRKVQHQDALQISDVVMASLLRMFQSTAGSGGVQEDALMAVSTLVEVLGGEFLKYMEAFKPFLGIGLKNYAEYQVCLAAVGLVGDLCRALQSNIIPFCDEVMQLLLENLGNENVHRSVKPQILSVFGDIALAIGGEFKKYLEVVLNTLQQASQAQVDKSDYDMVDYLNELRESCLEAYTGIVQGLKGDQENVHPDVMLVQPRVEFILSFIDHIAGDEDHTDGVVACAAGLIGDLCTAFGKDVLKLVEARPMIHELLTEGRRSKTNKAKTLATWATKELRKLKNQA
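Inhibition scored from the CFP 486 nm/YFP 530 nm FRET ratio 45 min after adding 0.125 microM importin beta to 50 nM Rango biosensor preincubated 5 min with compound (room temperature, PBS with DTT, Tween-20, BSA). No-importin wells as positive control.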
Starred values were filed as active, the others as inactive; i = inactive; ? = inconclusive; . = no result shown; [ ] = another dose, or the depositor's remark. Unless noted, calls follow the shape of the dose curve; as a rule, active = well fitted curve in the direction sought with a large enough effect; inconclusive = small, poorly fitted or top-dose-only effect, or another doubt; inactive = no such curve, though single readings can be large; an effect the other way counts as inactive or inconclusive. Potency is read from the fitted curve at half-maximal effect.

SMILES | PKM2 activator | ELG1 repair inh | Rango release inh | Tb PGK inh | Tb PFK block | Rango-impB inh
Cc1sc(NC(=O)CSc2nnc(C(C)C)n2C)c(C#N)c1C | 6% | -10% | -24% | i | 2% | -5%
O=C(Nc1ccc(Cl)cc1)c1cc2nc(-c3ccco3)cc(C(F)(F)F)n2n1 | 0% | -2% | ? | 3% | -4% | ?
COc1nc(-c2ccccc2)ncc1S(=O)(=O)c1ccccc1 | 16µM* | -18% | 2% | -3% | 2% | 3%
COc1ccc(NC(=O)C23CC4CC(CC(Cl)(C4)C2)C3)cc1S(=O)(=O)N1CCOCC1 | . | 16µM* | -3% | -8% | -15% | 0%
COc1ccc2c(c1)c(CC(=O)Nc1ccc(C)cc1)c(C)n2C(=O)c1ccc(Cl)cc1 | -1% | ? | -4% | -5% | 2% | 10%
CN(C)S(=O)(=O)c1cccc(-c2nn(-c3ccccc3)cc2/C=C(\C#N)c2nc3ccccc3[nH]2)c1 | -1% | 2.6µM* | ? | -5% | 5% | ?
CCN(CC)S(=O)(=O)c1ccc(N2CCOCC2)c(NC(=O)c2ccccc2F)c1 | -6% | 0% | -4% | 4% | 2% | -6%
COc1ccccc1-n1cnnc1SCC(=O)Nc1cccc(S(N)(=O)=O)c1 | 21% | 9% | -7% | i | 2% | -2%
C[C@H](CO)N1C[C@H](C)[C@@H](CN(C)S(=O)(=O)c2ccc(F)cc2)Oc2ccc(NC(=O)C3CCCCC3)cc2C1=O | . | -3% | -3% | i | -2% | 1%
O=C(c1ccc(S(=O)(=O)N2CCCC2)cc1)N1CCCCCC1 | -1% | 0% | 1% | -3% | 4% | -4%
O=C(COc1ccc(Br)cc1)NC1CC1 | -4% | ? | -3% | i | -10% | -4%
COC(=O)Cc1ccc(NC(=O)c2ccc(C(C)(C)C)cc2)cc1 | 7% | 9.2µM* | 3% | -1% | 3% | -1%
O=S1(=O)c2cccc3cccc(c23)N1Cc1nnc(-c2ccccc2Br)o1 | -6% | 23µM* | 3% | -2% | 0% | 6%
CCn1c(C)nc2cc(S(=O)(=O)C(F)(F)C(F)C(F)(F)F)ccc21 (stereo not given) | 5% | 7.3µM* | 28% | 2% | 0% | -5%
COc1ccc(-c2[nH]ncc2/C=C(\C#N)C(=O)NC2CC2)cc1 | -6% | 18µM* | 1% | -4% | 0% | 1%
CS(=O)(=O)N1CCN(c2ccccc2NC(=O)c2ccc3ccccc3c2)CC1 | 7% | 12µM* | 25% | -5% | 2% | 4%
Cc1c2cnn(CC(=O)NC(C)C)c(=O)c2c(C)n1Cc1cccc(Cl)c1 | . | . | . | -3% | . | .
O=c1c(Cl)c(Cl)cnn1Cc1ccccc1Cl | 21% | 10µM* | 0% | 2% | -6% | 0%
CCOC(=O)c1ccccc1NC(=O)CSc1nc2ccccc2c(=O)n1CCCN1CCOCC1 | . | ? | 12% | 0% | 6% | 5%
CC(C)C(CCNC1CCN(C)CC1)c1ccc(Cl)cc1 (stereo not given) | . | 23µM* | -10% | -4% | 0% | -4%
CCCCNC(=S)N(C)/N=C/c1ccc(OCC(=O)Nc2c(C)cc(C)cc2C)c(OC)c1 | -6% | ? | 12% | -3% | 0% | 0%
CCC(=O)N1CCN(c2ccc(NC(=O)c3cc4ccccc4o3)cc2Cl)CC1 | 5% | 5.8µM* | 6% | -2% | -7% | ?
Cc1ccc(CSc2nn3c(=O)c(C)nnc3s2)cc1 | 28% | ? | 0% | i | -1% | -1%
